From PubChem BioAssay (NCATS)
“And” between values parts separate entries of the source, which are not always exact repeats. Equal entries are not always repeated. Records with an inconclusive call do not appear. The source made the active and inactive calls. Unless noted, calls follow the shape of the dose curve; as a rule, active = well fitted curve in the direction sought with a large enough effect; inconclusive = small, poorly fitted or top-dose-only effect, or another doubt; inactive = no such curve, though single readings can be large; an effect the other way counts as inactive or inconclusive.

Tests used:
[1] = target: Cytochrome P450 3A4 (Homo sapiens) (UniProt P08684); test: qHTS Assay for Inhibitors and Substrates of Cytochrome P450 3A4 (AID 884); also: % is scaled to controls: 0 for no effect and ±100 for the full control effect; nearly all actives have a fitted effect of over 50% in size
Summary of the method: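 20 nM human CYP3A4 with 25 uM Luciferin-PPXE (at KM) in 200 mM KPO4, preincubated 10 min with compound; NADPH regeneration started a 60 min RT reaction. Luciferin detected by luminescence, normalized to 57 uM ketoconazole as full inhibition.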

[2] = Confirmation and Secondary Assay for Modulators of Hemoglobin Beta Chain Splicing at IVS2 654 locus (AID 910);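 also: HeLa cells stably carrying EGFP split by mutant beta-globin IVS2-654 intron; % of control where 0% means no effect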
Summary of the method: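 Readout: per-well total peak green fluorescence (488 nm ex, 500–520 nm em) from objects 5–250 µm, reflecting correct splicing of an EGFP-654 reporter. Compounds were applied for 2 days at 37 °C to overnight-plated HeLa EGFP-654 cells; controls were DMSO and 500 nM IVS2-654 PNA.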

[3] = Confirmation and Secondary Assay for Modulators of Hemoglobin Beta Chain Splicing at IVS2 705 locus (AID 930);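 also: HeLa cells stably expressing the EGFP-705 splicing reporter; GFP fluorescence per well restored by corrected splicing of the IVS2-705 intron in EGFP; % of control where 0% means no effect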
Summary of the method: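 HeLa cells stably carrying EGFP interrupted by mutant beta-globin intron 2 (IVS2-705) treated 2 days at 37C with compound; 500 nM antisense PNA as control. Correct splicing read as total peak GFP intensity per well by laser-scanning cytometry.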

[4] = qHTS Assay for Lipid Storage Modulators (AID 1519; calls by dose curve; as to activity change, negative = inhibition: % is scaled to controls: 0 for no effect and ±100 for the full control effect); conditions: Drosophila S3 cells, BODIPY lipid droplet/cell ratio, laser cytometry, cells loaded with oleic acid; for activity change, negative = inhibition: at 57.5 µM (top of the series)
Summary of the method: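 Cells seeded at 5,000 per well were treated with compounds over a concentration series and loaded with oleic acid (400 uM, as added). Lipid droplet fluorescence (488 nm excitation, 500-530 nm channel) was read by laser-scanning cytometry and normalized to 20 uM Triacsin C.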

[5] = target: Ubiquitin carboxyl-terminal hydrolase 1 (Homo sapiens) (UniProt O94782); test: Inhibitors of USP1/UAF1: Pilot qHTS (AID 504865);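 also: rhodamine fluorescence freed from ubiquitin-rhodamine substrate followed over time; top concentration of the series differs between compounds; % is scaled to controls: 0 for no effect and ±100 for the full control effect; nearly all actives have a fitted effect of over 35% in size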
Summary of the method: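 In 50mM HEPES pH 7.8 containing 0.5mM EDTA, 1mM TCEP, 0.1 mg/ml BSA and 0.01% Tween-20, 1nM USP1/UAF1 is exposed to compound for 15 min, then Ub-Rho (150nM final) is added and fluorescence is read over time.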

[6] = qHTS assay for small molecule antagonists of peroxisome proliferator-activated receptor delta signaling (AID 588535; active = well fitted inhibition curve with a large enough effect in the signal ratio, with a control signal flat, not every such curve was filed as active; the % refers to the signal ratio;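 as to max response: cells co-treated with a PPAR-delta agonist as stimulator during compound exposure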); conditions: HEK293T PPARd-UAS-bla, beta-lactamase FRET ratio, 18 h; 460 nm channel
Summary of the method: (§1)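 HEK293T PPAR-delta-UAS-bla cells, 4000/well, 2% charcoal/dextran FBS; 5 h 37 C; cpd titration; 18 h 37 C; CCF4 2 h RT; FI 460/530 nm; Hill fit → IC50, efficacy.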

[7] = target: Peroxisome proliferator-activated receptor delta (Homo sapiens) (UniProt Q03181); test: as above
Summary of the method: as §1

[8] = target: Peroxisome proliferator-activated receptor gamma (Homo sapiens) (UniProt P37231); test: qHTS assay for small molecule agonists of peroxisome proliferator-activated receptor gamma signaling (AID 588536; active = well fitted curve in the direction sought with a large enough effect in the signal ratio, with a control signal flat, not every such curve was filed as active; the % refers to the signal ratio;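 also: 0% = DMSO basal wells and 100% = rosiglitazone at 2 µM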)
Summary of the method: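 HEK293 UAS-bla reporter line, 1% charcoal/dextran FBS; titration, 16 h, 37 C; CCF4 loading 2 h RT; fluorescence 460/530 nm. Normalized to rosiglitazone 2 uM = 100%, DMSO = 0%.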

[9] = target: Retinoic acid receptor RXR-alpha (Homo sapiens) (UniProt P19793); test: qHTS assay for small molecule agonists of retinoid X receptor alpha signaling (AID 588544; calls by dose curve;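 also: 0% = DMSO basal wells and 100% = reference agonist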)
[10] = qHTS assay for small molecule antagonists of retinoid X receptor alpha signaling (AID 588546; active = well fitted inhibition curve with a large enough effect in the signal ratio, with a control signal flat, not every such curve was filed as active; the % refers to the signal ratio;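 also: cells stimulated with 9-cis-retinoic acid as agonist; % is scaled to controls: 0 for no effect and ±100 for the full control effect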); conditions: HEK293T RXRa-UAS-bla, beta-lactamase ratio, antagonist mode; measured here: W530 green channel, cytotoxicity proxy
Summary of the method: (§2)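 Beta-lactamase reporter inhibition, read as CCF4 fluorescence ratio (ex 405, em 460/530 nm) after 2 h at RT. HEK293T UAS-bla cells, 2500/well, were stimulated with 9-cis-RA at 500 or 100 nM final alongside test compound for 18 h at 37 C.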

[11] = target: Retinoic acid receptor RXR-alpha (Homo sapiens) (UniProt P19793); test: as above; conditions: HEK293T RXRa-UAS-bla, beta-lactamase ratio, antagonist mode
Summary of the method: as §2

[12] = target: Peroxisome proliferator-activated receptor alpha (Homo sapiens) (UniProt Q07869); test: qHTS assay for small molecule agonists of the peroxisome proliferator-activated receptor alpha (PPARalpha) signaling pathway (AID 651778); conditions: PathHunter PPARalpha complementation, chemiluminescence, 6 h; stronger effect = higher value; also: % of control where 0% means no effect
Summary of the method: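 Chemiluminescence from complemented enzyme reported PPARalpha activation in cells after 6 hr of compound treatment at 37 C. The detection reagent was incubated for 60 min at room temperature, and compounds were scored as agonists.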

[13] = qHTS assay for small molecule agonists of the antioxidant response element (ARE) signaling pathway measured by Nrf2-dependant transcriptional activity (AID 720636; active = well fitted curve in the direction sought with a large enough effect in the repeat runs; an effect the other way counts as inactive or inconclusive; also: % of control where 0% means no effect)
Summary of the method: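 ARE-luc HepG2 cells carrying an Nrf2-responsive luciferase reporter, in medium with 1% dialyzed FBS, exposed to compound for 16 hr at 37 C, 5% CO2. Luminescence read 30 min after ONE-Glo addition.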

[14] = qHTS assay for small molecule agonists of the antioxidant response element (ARE) signaling pathway measured by Nrf2-dependant transcriptional activity - cell viability counter screen (AID 720653; active = well fitted curve in the direction sought with a large enough effect in the repeat runs; an effect the other way counts as inactive or inconclusive; also: % is scaled to controls: 0 for no effect and ±100 for the full control effect); conditions: ARE-bla HepG2 viability, CellTiter-Glo ATP luminescence, 16 h; stronger effect = lower value
Summary of the method: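 Cytotoxicity counter screen: intracellular ATP quantified by CellTiter-Glo luminescence in the same ARE-bla HepG2 plates, after 16 h compound exposure and a 2 h beta-lactamase substrate step.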

[15] = qHTS assay for cell viability of HEK293 cells (AID 743288); conditions: ATP luminescence (CellTiter-Glo), 18 h; max response: stronger effect = lower value; also: % is scaled to controls: 0 for no effect and ±100 for the full control effect; nearly all actives have a fitted effect of over 50% in size
Summary of the method: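 HEK293 parental, 2,000 cells/well; ≥5 h pre-incubation 37 C; pintool compound addition; 18 h, 37 C; CellTiter-Glo 30 min RT; luminescence read.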

[16] = qHTS assay for cell viability of the p53RE-bla HCT-116 cell line (AID 743292); also: % is scaled to controls: 0 for no effect and ±100 for the full control effect; nearly all actives have a fitted effect of over 55% in size
Summary of the method: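 CellSensor p53RE-bla HCT-116 cells (4,000/well) pre-incubated 5 h at 37 C, then exposed to compounds in DMSO for 16 h at 37 C. Viability read as ATP content by CellTiter-Glo luminescence after 30 min at room temperature.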

[17] = target: Nuclear receptor subfamily 1 group I member 2 (Rattus norvegicus) (UniProt Q9R1A7); test: qHTS assay for small molecule activators of the rat pregnane X receptor (rPXR) signaling pathway (AID 651751; call rule not given here; also: 0% is about no effect); conditions: rPXR reporter cells, luciferase (One-Glo), 24 h
[18] = target: Vitamin D3 receptor (Homo sapiens) (UniProt P11473); test: qHTS assay for small molecule antagonists of vitamin D receptor signaling (AID 588541; calls by dose curve;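 also: receptor activated by calcitriol during compound treatment; % is scaled to controls: 0 for no effect and ±100 for the full control effect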)
Summary of the method: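 Antagonist-mode beta-lactamase reporter assay: HEK293T VDR-UAS-bla cells were exposed to titrated compound alongside 1-alpha,25-dihydroxyvitamin D3 at 3 nM final for 16 h. Values were normalized to the 50 nM agonist control and DMSO basal, with IC50 and efficacy from Hill equation fits.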

[19] = qHTS profiling for inhibitors of Plasmodium falciparum proliferation (AID 504749);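 also: 0% = DMSO vehicle and full inhibition = artemisinin control; nearly all actives have a fitted effect of over 60% in size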; conditions: P. falciparum in erythrocytes, SYBR Green DNA, 72 h, at 28.7 µM (top of the series)
Summary of the method: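 Infected RBCs, 0.3% parasitemia/2.5% Hct final; cpd 72 h, 37 C, 5% CO2; lysis buffer with saponin/triton/SYBR Green I, o/n RT dark; FI 485/535; norm. to artemisinin (0.29 uM) and DMSO.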

[20] = measured here: cell count channel max response
[21] = measured here: lipid channel max response

Chain of Retinoic acid receptor RXR-alpha (Homo sapiens) (P19793 whole entry, looked up): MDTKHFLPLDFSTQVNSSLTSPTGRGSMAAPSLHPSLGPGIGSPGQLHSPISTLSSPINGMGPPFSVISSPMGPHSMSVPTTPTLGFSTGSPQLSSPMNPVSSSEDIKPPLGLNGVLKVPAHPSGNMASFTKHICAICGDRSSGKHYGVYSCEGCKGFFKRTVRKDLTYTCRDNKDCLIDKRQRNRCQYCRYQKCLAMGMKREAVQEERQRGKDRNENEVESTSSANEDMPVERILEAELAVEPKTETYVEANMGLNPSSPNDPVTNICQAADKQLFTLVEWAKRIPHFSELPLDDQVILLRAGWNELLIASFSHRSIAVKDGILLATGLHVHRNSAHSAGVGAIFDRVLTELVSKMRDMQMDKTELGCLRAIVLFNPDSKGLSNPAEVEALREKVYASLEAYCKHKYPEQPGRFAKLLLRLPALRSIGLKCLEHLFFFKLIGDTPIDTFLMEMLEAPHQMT
Chain of Ubiquitin carboxyl-terminal hydrolase 1 (Homo sapiens) (O94782 whole entry, looked up): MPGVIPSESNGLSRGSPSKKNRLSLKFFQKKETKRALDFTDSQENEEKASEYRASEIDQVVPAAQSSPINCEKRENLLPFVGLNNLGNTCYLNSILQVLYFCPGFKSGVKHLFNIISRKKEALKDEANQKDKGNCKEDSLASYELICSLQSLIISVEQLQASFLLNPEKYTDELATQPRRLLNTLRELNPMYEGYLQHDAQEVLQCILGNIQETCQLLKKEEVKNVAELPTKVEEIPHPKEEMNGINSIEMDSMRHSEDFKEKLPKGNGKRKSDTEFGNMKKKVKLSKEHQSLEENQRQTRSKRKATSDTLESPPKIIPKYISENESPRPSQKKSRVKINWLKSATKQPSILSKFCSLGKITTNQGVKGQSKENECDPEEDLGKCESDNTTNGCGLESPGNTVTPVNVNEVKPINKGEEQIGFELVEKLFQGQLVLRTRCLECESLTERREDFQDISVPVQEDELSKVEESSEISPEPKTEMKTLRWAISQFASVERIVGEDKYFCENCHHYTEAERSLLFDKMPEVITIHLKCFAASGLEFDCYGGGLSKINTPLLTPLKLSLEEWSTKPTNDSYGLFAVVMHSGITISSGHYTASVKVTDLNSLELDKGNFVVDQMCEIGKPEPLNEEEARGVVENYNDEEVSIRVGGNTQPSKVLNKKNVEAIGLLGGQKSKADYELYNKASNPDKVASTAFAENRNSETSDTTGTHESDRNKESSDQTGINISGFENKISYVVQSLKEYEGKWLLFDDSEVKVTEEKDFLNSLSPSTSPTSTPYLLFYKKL
Chain of Peroxisome proliferator-activated receptor alpha (Homo sapiens) (Q07869 whole entry, looked up): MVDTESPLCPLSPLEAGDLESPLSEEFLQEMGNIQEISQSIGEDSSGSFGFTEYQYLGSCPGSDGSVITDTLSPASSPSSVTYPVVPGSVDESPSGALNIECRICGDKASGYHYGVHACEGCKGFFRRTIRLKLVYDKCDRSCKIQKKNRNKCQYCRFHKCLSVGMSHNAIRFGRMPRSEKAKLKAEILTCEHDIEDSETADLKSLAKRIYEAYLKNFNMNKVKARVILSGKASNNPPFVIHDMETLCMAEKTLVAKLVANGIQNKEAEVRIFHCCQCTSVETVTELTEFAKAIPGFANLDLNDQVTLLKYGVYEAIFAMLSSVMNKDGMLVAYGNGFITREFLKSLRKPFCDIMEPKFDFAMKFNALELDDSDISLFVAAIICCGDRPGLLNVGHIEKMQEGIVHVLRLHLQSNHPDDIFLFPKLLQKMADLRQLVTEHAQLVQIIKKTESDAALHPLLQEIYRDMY
Chain of Nuclear receptor subfamily 1 group I member 2 (Rattus norvegicus) (Q9R1A7 whole entry, looked up): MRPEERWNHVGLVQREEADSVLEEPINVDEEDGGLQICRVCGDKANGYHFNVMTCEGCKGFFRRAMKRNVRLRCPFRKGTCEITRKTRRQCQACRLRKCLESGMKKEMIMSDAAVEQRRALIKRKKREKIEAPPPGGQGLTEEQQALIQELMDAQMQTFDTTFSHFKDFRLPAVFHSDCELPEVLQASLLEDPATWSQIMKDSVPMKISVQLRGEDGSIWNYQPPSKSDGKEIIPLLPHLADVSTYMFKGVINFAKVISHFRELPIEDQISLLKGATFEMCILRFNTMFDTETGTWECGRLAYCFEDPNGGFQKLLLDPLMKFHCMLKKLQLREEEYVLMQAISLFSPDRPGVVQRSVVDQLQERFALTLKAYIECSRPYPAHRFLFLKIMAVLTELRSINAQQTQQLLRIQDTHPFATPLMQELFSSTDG
Chain of Cytochrome P450 3A4 (Homo sapiens) (P08684 whole entry, looked up): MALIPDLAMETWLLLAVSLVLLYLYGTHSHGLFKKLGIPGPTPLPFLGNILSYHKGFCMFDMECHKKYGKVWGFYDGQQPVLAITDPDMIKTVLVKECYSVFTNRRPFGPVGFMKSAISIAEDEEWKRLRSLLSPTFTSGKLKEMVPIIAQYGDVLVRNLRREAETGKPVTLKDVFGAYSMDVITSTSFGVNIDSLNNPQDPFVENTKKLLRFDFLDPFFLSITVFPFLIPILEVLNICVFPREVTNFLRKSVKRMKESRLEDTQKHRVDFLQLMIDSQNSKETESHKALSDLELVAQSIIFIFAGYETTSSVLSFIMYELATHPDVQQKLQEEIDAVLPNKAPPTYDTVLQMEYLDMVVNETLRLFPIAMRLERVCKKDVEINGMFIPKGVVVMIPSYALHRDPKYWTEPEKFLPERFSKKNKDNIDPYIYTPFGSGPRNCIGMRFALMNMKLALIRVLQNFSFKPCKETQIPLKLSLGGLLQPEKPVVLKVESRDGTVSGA
Chain of Vitamin D3 receptor (Homo sapiens) (P11473 whole entry, looked up): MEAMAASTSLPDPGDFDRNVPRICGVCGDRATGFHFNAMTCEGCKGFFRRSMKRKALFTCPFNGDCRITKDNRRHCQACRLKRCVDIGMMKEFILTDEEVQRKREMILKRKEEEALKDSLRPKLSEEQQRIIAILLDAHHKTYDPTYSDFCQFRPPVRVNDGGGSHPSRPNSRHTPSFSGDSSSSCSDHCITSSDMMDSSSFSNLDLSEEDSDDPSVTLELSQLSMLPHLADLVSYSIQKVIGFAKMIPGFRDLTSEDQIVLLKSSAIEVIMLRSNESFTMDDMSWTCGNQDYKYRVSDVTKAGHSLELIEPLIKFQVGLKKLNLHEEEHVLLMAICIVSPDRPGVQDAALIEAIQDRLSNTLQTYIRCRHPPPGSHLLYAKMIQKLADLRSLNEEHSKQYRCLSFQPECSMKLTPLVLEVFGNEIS
Chain of Peroxisome proliferator-activated receptor delta (Homo sapiens) (Q03181 whole entry, looked up): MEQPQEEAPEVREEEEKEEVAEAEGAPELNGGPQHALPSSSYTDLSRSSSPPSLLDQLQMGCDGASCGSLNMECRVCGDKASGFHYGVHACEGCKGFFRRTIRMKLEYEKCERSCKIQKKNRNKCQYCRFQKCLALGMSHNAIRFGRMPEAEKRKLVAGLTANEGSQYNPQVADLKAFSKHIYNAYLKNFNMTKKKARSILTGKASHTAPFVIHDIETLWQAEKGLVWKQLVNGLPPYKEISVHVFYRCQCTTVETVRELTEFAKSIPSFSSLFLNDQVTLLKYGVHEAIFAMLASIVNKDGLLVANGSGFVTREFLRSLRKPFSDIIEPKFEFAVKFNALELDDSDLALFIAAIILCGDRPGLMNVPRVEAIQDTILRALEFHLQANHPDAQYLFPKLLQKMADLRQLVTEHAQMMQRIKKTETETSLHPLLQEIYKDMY
Chain of Peroxisome proliferator-activated receptor gamma (Homo sapiens) (P37231 whole entry, looked up): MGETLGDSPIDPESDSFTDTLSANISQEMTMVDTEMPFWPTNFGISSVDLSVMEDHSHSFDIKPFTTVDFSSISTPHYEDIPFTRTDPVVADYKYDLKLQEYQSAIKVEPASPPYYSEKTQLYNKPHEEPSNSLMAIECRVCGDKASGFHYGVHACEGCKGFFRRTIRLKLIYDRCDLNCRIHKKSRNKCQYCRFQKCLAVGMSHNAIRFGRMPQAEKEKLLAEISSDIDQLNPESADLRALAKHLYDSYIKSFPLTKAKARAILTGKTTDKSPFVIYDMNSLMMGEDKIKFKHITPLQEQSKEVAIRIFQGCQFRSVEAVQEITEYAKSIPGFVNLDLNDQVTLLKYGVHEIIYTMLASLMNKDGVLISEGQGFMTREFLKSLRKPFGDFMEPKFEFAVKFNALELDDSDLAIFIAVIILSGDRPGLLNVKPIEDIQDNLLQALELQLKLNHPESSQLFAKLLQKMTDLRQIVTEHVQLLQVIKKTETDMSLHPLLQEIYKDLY

N#Cc1c(Cl)cccc1Cl
41.3%: max response [6]
14.3%: max response [4, 21]
inactive: Potency [1] | Potency [2] | Potency [3] | activity change, negative = inhibition [4] 7.12% | Potency [5] | Potency [7] | outcome [8] | Potency [9] | max response [11] 2.12% | max response [12] 0.511% | outcome [13] | max response [14] 0.251% | max response [15] 0.0704% | Potency [16] | max response [17] 2.13%
-15.4%: max response [10]
9.19%: max response [4, 20]

COP(N)(=O)SC (stereo unspecified)
-17.3% and -16.5%: max response [10]
inactive: Potency [1] | Potency [2] | Potency [3] | activity change, negative = inhibition [4] 4.67% | Potency [5] | Potency [7] | outcome [8] | outcome [18] | Potency [9] | max response [11] -4.89% and -18.9% | max response [12] -4.83% and -1.06% | outcome [13] | max response [14] 9.18% and -6.05% | max response [15] -4.36% and -1.51% | Potency [16] | max response [17] -2.32% and -2.07%
57.3% and -26.4%: max response [6]
0.934%: max response [4, 20]
6.43%: max response [4, 21]

CC(C)(O)[C@@H]1C2OC(=O)[C@@H]1[C@]1(O)C[C@H]3O[C@]34C(=O)O[C@H]2[C@]14C
3.27%: max response [4, 20]
5.39%: max response [4, 21]
inactive: activity change, negative = inhibition [4] 5.46% | Potency [5]

C=C[C@H]1CN2CCC1C[C@@H]2C(O)c1ccnc2ccccc12 (stereo partly specified)
20.2%: max response [4, 20]
inactive: Potency [1] | activity change, negative = inhibition [4] 7.24% | Potency [5]
27.5%: max response [4, 21]

CC([C@H](O)c1ccccc1)N(C)C (stereo partly specified)
14.6%: max response [4, 20]
17.5%: max response [4, 21]
inactive: Potency [1] | Potency [2] | Potency [3] | activity change, negative = inhibition [4] 4.16% | Potency [5] | activity, negative = inhibition ([19]; parasite line A) 3.7% | activity, negative = inhibition ([19]; parasite line B) -27.1%

CCS(=O)CCSP(=O)(OC)OC (stereo unspecified)
3.47%: max response [4, 21]
34.5%: max response [6]
-0.327%: max response [10]
inactive: Potency [1] | Potency [2] | Potency [3] | activity change, negative = inhibition [4] -0.0729% | Potency [5] | Potency [7] | outcome [8] | outcome [18] | Potency [9] | max response [11] 8.07% | max response [12] -0.0185% | outcome [13] | max response [14] -6.55% | max response [15] -4.96% | Potency [16] | max response [17] -2.51%
0.72%: max response [4, 20]

CN1[C@@H]2CC(OC(=O)[C@H](CO)c3ccccc3)C[C@@H]1[C@H]1O[C@H]12 (stereo partly specified)
inactive: activity change, negative = inhibition [4] 4.98% | Potency [5]
-8.42%: max response [4, 20]
-4.12%: max response [4, 21]
